Data as given in ChEMBL document CHEMBL3433997, “St. Jude Leishmania screening dataset” (2016).

These compounds were tested against Glucose transporter (Leishmania mexicana) (UniProt O61059) (assay: ST_JUDE_LEISH: Cytotoxicity at 2uM final concentration against transgenic Leishmania Mexicana promastigotes LmGT2 that are glucose transport deficient and complemented with the L. Mexicana glucose transporter 2. Activity is measured by DNA content using SYBR green in vitro).
Assay type: functional

Compound	inhibition [%]
CCOc1cc(C(=O)NCCN2CCCCC2)ccc1-c1nc2cc(Cl)ccc2[nH]1	2.06
Cc1cc2nc(-c3ccc(/C=C/C(=O)NCCCc4ccccc4)cc3)[nH]c2cc1C	1.65
CCCOc1ccc(CCCON2C(N)=NC(N)=NC2(C)C)cc1	6.99
N=C(NCc1ccc(O)cc1)Nc1nc(-c2ccc(OCCCn3ccnc3)cc2)cs1	-3.09
CC(C)(CN)c1nc(-c2ccc(Cl)c(O)c2)c(-c2ccncc2)[nH]1	1.18
COc1cc(NC(=O)/C=C/c2ccccc2OC(F)(F)F)cc(OCCN2CCC(O)(c3ccccc3)CC2)c1	5.81
Cc1noc(=O)c2ccc(NC(=O)C(O)(CSc3ccccc3)CC(C)C)cc12 (stereo not given)	3.58
CC(=O)Nc1nc(C(=O)Nc2ccc(-c3cccc(-c4nc5cc(F)ccc5[nH]4)c3)cc2)cs1	3.35
Cc1ccc(CN2CCC(C(=O)Nc3ccc(-c4cc5ccccc5[nH]4)cc3)CC2)o1	4.6
Cc1c[nH]c(CCNC(=O)c2cc(-c3ccc(Cl)cc3)cs2)n1	2.79
O=c1cc(NCCCNCc2cccc(OC(F)(F)C(F)F)c2)[nH]c2ccccc12	5.78
C[C@@H](N/C(=N\c1ccccc1Cl)Nc1ccc(C#N)cc1O)c1ccc(Br)cc1	3.66
COc1cccc(CNC(=O)[C@H]2CNCCN2C(=O)CCCc2ccccc2)c1	5.01
CN1CCN(CC2(Nc3nccc(NCc4ccc(Cl)cc4Cl)n3)CCCCC2)CC1	6.18
Cc1cc(N[C@@H](Cc2ccccc2)C(=O)NCCOc2ccccc2)nc(NCCOc2ccccc2)n1	2.71
Cc1cc(N[C@@H](CC(C)C)C(=O)NCc2cccc(F)c2)nc(NCC2CCCCC2)n1	2.2
CCOc1ccc2[nH]c(C)cc(=NN=Cc3ccc(Cl)cc3)c2c1	-1.27
Nc1cc(-c2ccc(Br)cc2O)nc2ccccc12	2.06
O=C(NCc1ccc(C(=O)N2CCC(N3CCCCC3)CC2)cc1)c1cc(-c2cccc(C(F)(F)F)c2)ccc1O	7.14
CC1CCC(C(C)C)C(OC(=O)CSc2nnc3c(n2)[nH]c2ccccc23)C1 (stereo not given)	-0.42

Compound	inhibition [%]
Cc1cc(Nc2ccc(Oc3ccc(Cl)cc3)cc2)nc(N)n1	2.92
Cc1c(F)cc(C(=O)NC2CC2)cc1-c1ccc2c(c1)c(C)nn2S(=O)(=O)c1cccs1	2.8
COc1ccc(-c2ccc(NC(=O)c3ccc(C#N)cc3)cc2)cc1CN(C)CCN(C)C	1.19
N#Cc1cncc(-c2nc3c(N4CCN(c5cnccn5)CC4)cccc3n2CCNCc2ccccc2)c1	-3.33
CCCCCCCN(Cc1ccc(OC(C)(C)C(=O)OCC)cc1)C(=O)Nc1ccccc1OC(F)(F)F	1.43
COc1ccc(OC)c2c1CC1NCC2c2c(OC)ccc(OC)c21 (stereo not given)	0.54
Cc1nnc(N2C(=N)SC(=Cc3ccc(-c4ccc(OC(F)(F)F)cc4)o3)C2=O)s1	3.61
CCc1c(C)nc2nc(Cc3cccc(F)c3)nn2c1N1CCN(c2ccccn2)CC1	9.56
COc1ccc(Nc2ccnc3cc(Cl)ccc23)cc1OC	7.28
O=C(Nc1ccccc1)Nc1ccc(-n2ccc(C(F)(F)F)n2)cc1	-0.06
COc1ccc(C2C(C(=O)Nc3ccc(C)cc3Br)c3ccccc3C(=O)N2C)cc1 (stereo not given)	0.83
Cc1cccc2nc(-c3ccc(-c4cccc(CNCC5CCCO5)c4)s3)[nH]c12 (stereo not given)	11.3
Cc1ccc(NC(=O)c2ccc3ncccc3c2)cc1OC1CCN(Cc2ccco2)C1 (stereo not given)	1.55
Cc1cc(N(C)C)nc(Nc2ccc(NC(=O)Nc3ccccc3)cc2)n1	4.26
O=C(O)CCSSc1cccc[n+]1[O-]	3.25
COc1cccc(-c2cc(-c3ccc(NC(=O)c4ccccc4)cc3)c3c(N)ncnc3n2)c1	-2.31
CCNc1cc(C(=O)N[C@@H](Cc2ccccc2)[C@H](O)CNCc2cccc(OC)c2)c(OC)c(N2CCCCS2(=O)=O)c1	2.16
COc1ccc(CNC2CCN(C)CC2)cc1-c1ccc(S(=O)(=O)NCc2cccnc2)s1	5.84
Cc1cc(CN2CCC(C(=O)Nc3ccc(-c4nc5ccccc5[nH]4)cc3)CC2)oc1C	2.24
Cc1cccc2nc(-c3cccc(-c4ccc(NC(=O)c5ccncc5)cc4)c3)[nH]c12	2
